# Laboratory results as given in PubChem BioAssay.
# Activity calls are given as the source filed them.
# Assays:
# Albumin (Bos taurus) = Albumin (Bos taurus) (UniProt P02769); test: bovine serum albumin binders on microarray, profiling panel, artefact control for SMM control protein annotation, biochemical, small-molecule microarray, Alexa647 label, 635/667 nm fluorescence (AID 1118); details: BSA-A647 binding, fluorescence 635 nm, higher = more signal;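 further: score merges 667 nm emission intensity and signal-to-noise per printed compound spot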
# Albumin (Bos taurus), sequence (P02769 whole entry, looked up): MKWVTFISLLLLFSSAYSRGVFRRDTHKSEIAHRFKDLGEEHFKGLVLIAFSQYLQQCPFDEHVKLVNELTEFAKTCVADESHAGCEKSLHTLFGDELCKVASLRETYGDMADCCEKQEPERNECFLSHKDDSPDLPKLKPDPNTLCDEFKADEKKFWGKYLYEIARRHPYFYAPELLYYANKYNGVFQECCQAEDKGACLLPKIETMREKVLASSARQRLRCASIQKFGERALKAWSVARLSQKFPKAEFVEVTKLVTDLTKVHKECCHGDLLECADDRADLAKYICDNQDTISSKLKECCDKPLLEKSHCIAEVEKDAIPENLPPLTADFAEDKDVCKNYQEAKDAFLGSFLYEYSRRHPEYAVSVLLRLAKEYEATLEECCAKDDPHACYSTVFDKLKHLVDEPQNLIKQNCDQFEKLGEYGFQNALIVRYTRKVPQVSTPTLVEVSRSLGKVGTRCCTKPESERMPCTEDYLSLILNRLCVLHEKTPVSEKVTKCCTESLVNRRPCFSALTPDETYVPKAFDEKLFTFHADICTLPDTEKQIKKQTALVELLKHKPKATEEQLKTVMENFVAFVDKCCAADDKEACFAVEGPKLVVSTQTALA
# [1] = small-molecule microarray binders of probe aXIP, primary screen, biochemical, NeuroSMM set, 635/667 nm fluorescence (AID 1119); details: higher = more signal, called active from +8 up or from −8 down;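 further: probe is the protein aXip251-270 applied at 1 µg/mL to compound-printed slides; binding of probe to printed compounds measured as 667 nm fluorescence plus signal to noise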
# [2] = small-molecule binders of probe aNOTCH3, primary screen, biochemical, small-molecule microarray, 635/667 nm fluorescence (AID 1120); details: higher = more signal;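 further: probe is a biotin-tagged antibody raised against NOTCH3 rather than NOTCH3 protein; score merges spot fluorescence near 667 nm with spot signal to noise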
# [3] = small-molecule binders of probe aNOTCH2, primary screen, biochemical, small-molecule microarray, 635/667 nm fluorescence (AID 1121); details: higher = more signal;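 further: score merges feature fluorescence read at 667 nm with its signal to noise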
# [4] = biological target: Carbonic anhydrase 2 (Homo sapiens) (UniProt P00918); test: CAII small-molecule binders, profiling panel, biochemical, small-molecule microarray, Alexa647-labelled CAII (AID 1122); details: CAII-A647 binding fluorescence, higher = more signal
# [5] = COS7 lysate on small-molecule microarray, probe aHis, 635 nm (AID 1123); details: COS7 cell lysate, fluorescence, higher = more signal;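 further: z-score combines 667nm fluorescence intensity with signal-to-noise per printed compound spot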
# [6] = compound binding in COS7 lysate, probe aLAP1, primary screen, cell lysate, small-molecule microarray (AID 1124); details: probe aLAP1, fluorescence, higher = more signal;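 further: lysate comes from COS7 cells expressing LAP1 and is applied at 0.3 µg/mL; score merges spot fluorescence near 667 nm with signal-to-noise over triplicate slides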
# Sam68 (KHDRBS1) = test: Sam68 small-molecule binders, primary screen, biochemical, small-molecule microarray, 635 nm fluorescence (AID 1125); details: small-molecule microarray binding, higher = more signal;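 further: score merges 667 nm channel intensity with signal to noise over triplicate slides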
# [7] = test system: Chordin-like protein 2 (CHRDL2); test: CHRDL2 small-molecule binders, primary screen, biochemical, small-molecule microarray, 635 nm fluorescence (AID 1126); details: small-molecule microarray binding, fluorescence 635 nm; higher = more signal;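 further: printed compound slides probed with Chrdl2 protein at 4 µg/mL for 1 h at 4 C; score merges 667 nm emission intensity with signal to noise over three replicate slides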
# [8] = biological target: Concanavalin-A (Canavalia ensiformis) (UniProt P02866); test: ConA small-molecule binders, primary screen, artefact control for SMM control protein annotation, biochemical, small-molecule microarray, Alexa647 label, 635 nm (AID 1127); details: ConA-A647 binding fluorescence, higher = more signal;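 further: z combines 667 nm emission intensity with signal-to-noise across three replicate slides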
# Concanavalin-A (Canavalia ensiformis), sequence (P02866 whole entry, looked up): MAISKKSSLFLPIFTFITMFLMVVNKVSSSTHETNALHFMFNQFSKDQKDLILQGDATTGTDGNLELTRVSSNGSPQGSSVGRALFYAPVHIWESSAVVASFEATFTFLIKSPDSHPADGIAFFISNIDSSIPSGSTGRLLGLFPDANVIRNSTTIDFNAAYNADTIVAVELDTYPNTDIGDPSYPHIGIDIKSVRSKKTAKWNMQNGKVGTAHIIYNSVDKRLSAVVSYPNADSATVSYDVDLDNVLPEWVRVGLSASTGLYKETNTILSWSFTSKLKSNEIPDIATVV
# [9] = anti-His antibody binders, primary screen, artefact control for SMM control protein annotation, biochemical, small-molecule microarray, 635 nm fluorescence (AID 1128); details: anti-His Alexa647 antibody binding, higher = more signal;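 further: score merges feature fluorescence with signal-to-noise for each printed compound spot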
# [10] = test system: Human papillomavirus type 1a E7 protein (residues 1-88); test: HPV1a E7 small-molecule binders, primary screen, biochemical, small-molecule microarray, residues 1-88, 635 nm (AID 1129); details: small-molecule microarray binding, fluorescence 635 nm; higher = more signal
# [11] = biological target: Focal adhesion kinase 1 (Homo sapiens) (UniProt Q05397); test: small-molecule microarray binders of FAK, primary screen, biochemical, 635/667 nm fluorescence, BSA, DTT (AID 1130); details: PTK2 binding, 635 nm fluorescence, higher = more signal;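 further: composite of spot emission at 667 nm and signal to noise over triplicate slides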
# Focal adhesion kinase 1 (Homo sapiens), sequence (Q05397 whole entry, looked up): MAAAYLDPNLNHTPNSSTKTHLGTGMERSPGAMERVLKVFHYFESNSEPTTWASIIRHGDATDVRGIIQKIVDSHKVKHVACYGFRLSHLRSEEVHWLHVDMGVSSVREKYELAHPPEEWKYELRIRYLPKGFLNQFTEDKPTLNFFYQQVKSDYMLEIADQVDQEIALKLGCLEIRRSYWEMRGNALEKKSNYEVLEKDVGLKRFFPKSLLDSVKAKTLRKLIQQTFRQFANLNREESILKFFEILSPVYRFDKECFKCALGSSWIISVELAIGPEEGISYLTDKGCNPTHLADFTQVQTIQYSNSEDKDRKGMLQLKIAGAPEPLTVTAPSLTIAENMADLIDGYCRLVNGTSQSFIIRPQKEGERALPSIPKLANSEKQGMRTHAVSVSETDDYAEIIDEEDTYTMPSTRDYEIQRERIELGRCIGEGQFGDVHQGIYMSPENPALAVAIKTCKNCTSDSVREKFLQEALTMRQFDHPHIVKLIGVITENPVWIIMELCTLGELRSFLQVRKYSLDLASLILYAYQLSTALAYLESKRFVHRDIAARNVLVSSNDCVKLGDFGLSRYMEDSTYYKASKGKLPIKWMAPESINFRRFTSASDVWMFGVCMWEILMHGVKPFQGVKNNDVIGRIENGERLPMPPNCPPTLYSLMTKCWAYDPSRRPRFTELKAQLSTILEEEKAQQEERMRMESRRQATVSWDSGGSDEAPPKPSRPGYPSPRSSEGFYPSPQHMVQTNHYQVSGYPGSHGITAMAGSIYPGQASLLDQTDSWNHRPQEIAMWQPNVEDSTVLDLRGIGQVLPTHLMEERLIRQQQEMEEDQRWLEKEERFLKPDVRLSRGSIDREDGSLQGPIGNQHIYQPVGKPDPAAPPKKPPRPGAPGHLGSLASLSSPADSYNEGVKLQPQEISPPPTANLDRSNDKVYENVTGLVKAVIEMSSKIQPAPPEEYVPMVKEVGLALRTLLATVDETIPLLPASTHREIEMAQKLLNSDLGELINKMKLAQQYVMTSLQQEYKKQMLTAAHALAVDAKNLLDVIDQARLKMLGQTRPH
# [12] = test system: Fibrinogen (Alexa647-labelled); test: fibrinogen binders on compound microarrays, profiling panel, artefact control for SMM control-protein annotation, biochemical, small-molecule microarray, 635/667 nm fluorescence (AID 1131); details: fibrinogen-A647 binding fluorescence, higher = more signal;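 further: z-score merges 667 nm fluorescence with per-spot signal-to-noise over triplicate slides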
# [13] = biological target: Follistatin (Homo sapiens) (UniProt P19883); test: follistatin binders on small-molecule microarrays, primary screen, biochemical, small-molecule microarray, 635/667 nm fluorescence (AID 1132); details: FST binding, 635 nm fluorescence, higher = more signal
# Follistatin (Homo sapiens), sequence (P19883 whole entry, looked up): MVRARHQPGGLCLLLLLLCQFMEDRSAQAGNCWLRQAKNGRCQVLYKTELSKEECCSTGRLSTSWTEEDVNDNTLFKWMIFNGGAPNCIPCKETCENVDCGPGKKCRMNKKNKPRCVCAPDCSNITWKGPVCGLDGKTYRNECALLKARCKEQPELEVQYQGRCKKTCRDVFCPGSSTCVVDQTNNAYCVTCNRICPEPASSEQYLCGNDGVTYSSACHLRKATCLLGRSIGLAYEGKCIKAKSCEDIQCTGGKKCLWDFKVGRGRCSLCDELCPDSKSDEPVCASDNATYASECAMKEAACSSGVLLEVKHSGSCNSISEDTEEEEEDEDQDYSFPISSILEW
# [14] = biological target: Fibroblast growth factor 2 (Homo sapiens) (UniProt P09038); test: FGF2 binders on small-molecule microarrays, primary screen, biochemical, small-molecule microarray, 635/667 nm fluorescence (AID 1133); details: small-molecule microarray binding, FGF2, fluorescence 635/667; higher = more signal
# Fibroblast growth factor 2 (Homo sapiens), sequence (P09038 whole entry, looked up): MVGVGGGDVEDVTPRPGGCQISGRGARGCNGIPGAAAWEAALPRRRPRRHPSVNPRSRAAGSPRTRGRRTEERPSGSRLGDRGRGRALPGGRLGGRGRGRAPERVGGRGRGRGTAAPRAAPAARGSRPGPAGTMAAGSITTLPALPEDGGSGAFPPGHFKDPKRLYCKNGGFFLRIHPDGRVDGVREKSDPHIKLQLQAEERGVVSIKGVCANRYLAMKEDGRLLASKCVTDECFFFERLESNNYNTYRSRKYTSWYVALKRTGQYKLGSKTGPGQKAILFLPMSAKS
# [15] = mitochondrial membrane potential change in A549 cells, profiling panel, cell-based, JC-1 fluorescence, basal, 24 h, 100 nL (AID 1138); details: higher = more signal;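 further: A549 lung adenocarcinoma cells under basal conditions with no added stimulus; test concentration not given here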
# Lefty1 = Lefty1 binders on small-molecule microarrays, primary screen, biochemical, small-molecule microarray, 635/667 nm fluorescence (AID 1139); details: small-molecule microarray binding, fluorescence 635/667; higher = more signal
# [16] = test system: wheat germ agglutinin (Triticum aestivum), Alexa647-labelled; test: wheat germ agglutinin binders on compound microarrays, profiling panel, artefact control for SMM control-protein annotation, biochemical, small-molecule microarray, 635/667 nm fluorescence (AID 1140); details: WGA-A647 binding, 635 nm fluorescence, higher = more signal;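 further: score merges 667 nm feature emission with signal to noise over triplicate slides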
# [17] = biological target: Luciferin 4-monooxygenase (Photinus pyralis) (UniProt P08659); test: firefly luciferase enzyme inhibitors, primary screen, biochemical, luminescence, purified enzyme, 2006 set (AID 1141); details: SteadyGlo luminescence, 30 min, higher = more signal, called active from +8 up or from −8 down;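 further: cell-free assay with purified firefly luciferase at 100 ng per well in PBS; test concentration not given here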
# Luciferin 4-monooxygenase (Photinus pyralis), sequence (P08659 whole entry, looked up): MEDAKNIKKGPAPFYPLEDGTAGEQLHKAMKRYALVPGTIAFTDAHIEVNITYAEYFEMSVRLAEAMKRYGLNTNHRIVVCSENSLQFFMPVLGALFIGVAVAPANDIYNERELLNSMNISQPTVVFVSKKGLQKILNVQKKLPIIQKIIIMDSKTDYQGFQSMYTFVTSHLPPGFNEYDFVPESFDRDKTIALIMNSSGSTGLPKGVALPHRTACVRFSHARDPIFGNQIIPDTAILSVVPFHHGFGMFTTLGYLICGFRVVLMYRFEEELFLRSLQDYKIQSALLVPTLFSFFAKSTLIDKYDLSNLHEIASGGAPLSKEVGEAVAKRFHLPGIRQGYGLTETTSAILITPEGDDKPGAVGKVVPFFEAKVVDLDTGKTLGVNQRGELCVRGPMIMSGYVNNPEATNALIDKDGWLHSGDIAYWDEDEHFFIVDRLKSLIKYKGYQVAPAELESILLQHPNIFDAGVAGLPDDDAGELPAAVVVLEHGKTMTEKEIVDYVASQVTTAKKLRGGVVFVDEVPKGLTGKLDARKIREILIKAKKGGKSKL
Compound,composite z-score (Albumin (Bos taurus)),composite Z-score [1],composite z-score [2],composite z-score [3],composite z-score [4],composite z-score [5],composite z-score [6],composite z-score (Sam68 (KHDRBS1)),composite z-score [7],composite z-score [8],composite z-score [9],composite z-score [10],composite z-score [11],composite z-score [12],composite z-score [13],composite z-score [14],z-score [15],composite z-score (Lefty1),composite z-score [16],z-score [17]
O=C1O[C@H](Cc2ccccc2)[C@@H]2[C@H]3C=CCCC=C3CN2[C@H]1Cc1ccc(O)cc1,-0.314,-0.263 (inactive),0.0208,-0.122,0.746,-0.265,-0.256,-1.09,-0.278,-0.211,1.38,-1.36,0.203,-2.73,0.16,-0.579,-0.653,0.262,0.778,-0.992 (inactive)
CCCC[C@H]1OB(O)C[C@H]2C1=C(COc1ccccc1)C[C@H]1C(=O)C=CC(=O)[C@H]12,-0.339,0.229 (inactive),-0.0333,-0.0942,-0.173,-0.145,-0.317,0.564,0.647,0.315,0.219,0.398,0.628,0.951,1.06,0.696,1.04,1,0.22,-2.36 (inactive)
CC(C)C(=C=CC[C@H](O)c1ccccc1OCCO)C[C@H](O)c1cc(Cl)cc(Cl)c1O,0.791,-0.275 (inactive),0.141,-0.106,0.664,1.48,0.114,1.31,-0.114,1.14,-0.287,1.15,0.0701,0.866,1.09,0.285,0.686,1.27,1.16,-1.38 (inactive)
CC[C@@H]1C=C(C(=O)O)[C@H](c2ccc(OC)cc2)N1S(=O)(=O)c1ccc(C)cc1,0.493,0.112 (inactive),-0.061,-0.173,0.852,2.55,-0.388,-0.815,-0.377,-0.0828,-0.0418,0.521,0.359,-0.342,-0.055,-0.477,0.0749,0.112,0.164,1.04 (inactive)
COc1cc(CO)cc(I)c1O[C@H]1C=C(C(=O)NCCO)C[C@@H]2O[C@H]12,-0.39,1.49 (inactive),-0.0311,-0.0596,0.465,1.07,0.0543,1.3,1.36,1.01,0.426,1.22,0.572,0.4,1.52,2.13,-0.976,1.37,0.308,0.847 (inactive)
CCOC(=O)C[C@H]1[C@H](OC(=O)Cc2ccc3c(c2)OCO3)[C@@H](NC(=O)c2ccc3ccccc3n2)c2cc(OCCCO)ccc2N1C(=O)Cc1ccc(OC)cc1,0.635,0.378 (inactive),0.169,-0.0286,0.276,0.654,0.0887,0.91,-0.17,0.774,0.337,0.672,-0.307,0.557,0.72,0.394,1.26,0.577,0.391,-0.628 (inactive)
COc1ccc(C(O)C2C=CC3C(=O)NC(=O)C3N2Nc2ccc(Cl)cc2Cl)c2ccccc12 (stereo not given),0.678,0.309 (inactive),0.0328,0.0856,0.602,1.94,0.709,0.35,-0.359,0.934,1.54,1.15,0.486,0.925,0.797,-0.19,-0.209,-0.0846,1.19,-1.93 (inactive)
COC(=O)C1(Cc2ccccc2)C=C2C(=C(C)C(=O)C2C)CN1 (stereo not given),-0.0396,0.877 (inactive),0.0203,0.197,0.742,2.62,0.578,-0.674,0.46,-0.634,1.21,0.732,0.296,0.775,0.714,-0.298,1.47,-0.104,0.622,-0.112 (inactive)
CN(C)CCCNC(=O)[C@@H]1c2ccccc2C(=O)N(Cc2ccccc2C(F)(F)F)[C@H]1c1ccc(CO)cc1,0.334,0.0871 (inactive),-0.0106,-0.0996,0.338,1.35,0.2,0.793,-1.5,0.0021,-1.51,0.197,-0.142,-0.126,0.0865,-0.361,2.89,-0.913,0.1,-1.13 (inactive)
O=C(NCC(O)CO)C1N=C(c2ccc(OCCCO)cc2)N(c2ccccc2)O1 (stereo not given),-0.138,-0.226 (inactive),-0.0996,0.162,0.821,0.0043,1.04,1,0.157,0.53,0.703,0.697,-0.102,0.0565,1.38,1.32,0.42,0.876,0.471,-10.9 (active)
